Data taken from PubChem BioAssay (NCI).
About 79,000 compounds went through this panel and 15% of them were active in at least one assay; those are over-represented in the sample as a whole. The source made the active and inactive calls. No stated cut-off is given here; in the data, active means growth inhibition above about 70%; inactive means the rest.

Legend:
[1] = NCI Yeast Anticancer Drug Screen. Data for the wt2 strain (AID 169);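 further: 0% = growth of vehicle-treated yeast cultures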; settings: S. cerevisiae wt2 strain growth inhibition, stronger effect = higher value
Procedure, shortened: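 Growth of compound-treated yeast is measured and expressed as inhibition relative to vehicle-only controls.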

[2] = NCI Yeast Anticancer Drug Screen. Data for the sgs1 strain (AID 173);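 further: 0% = growth of vehicle-only control cultures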; settings: S. cerevisiae sgs1 mutant, stronger effect = higher value
Procedure, shortened: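 Strain with an altered DNA repair or cell cycle pathway exposed to compound. Growth then measured. Value = inhibition versus vehicle control.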

[3] = NCI Yeast Anticancer Drug Screen. Data for the mlh1 rad18 strain (AID 175); settings: S. cerevisiae mlh1 rad18 strain growth inhibition, stronger effect = higher value
Procedure, shortened: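 A repair-deficient yeast strain is exposed to test compound, and growth is scored relative to vehicle-treated controls.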

[4] = NCI Yeast Anticancer Drug Screen. Data for the rad18 strain (AID 177); settings: S. cerevisiae rad18 mutant growth inhibition, stronger effect = higher value
Procedure, shortened: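 DNA-repair-defective yeast; compound treatment; growth inhibition scored against vehicle.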

[5] = NCI Yeast Anticancer Drug Screen. Data for the rad52 strain (AID 147);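 further: 0% = growth of vehicle-treated control cultures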; settings: S. cerevisiae rad52 mutant growth inhibition, stronger effect = higher value
Procedure, shortened: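 Growth of repair-deficient yeast cells was compared between compound-treated and vehicle-treated cultures to give percent inhibition.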

[6] = NCI Yeast Anticancer Drug Screen. Data for the wt1 strain (AID 149);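 further: 0% = growth of vehicle-treated wt1 cultures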; settings: S. cerevisiae wt1 strain (SPY 50644) growth inhibition, stronger effect = higher value
Procedure, shortened: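 The wt1 strain was treated with compounds, and growth was compared with vehicle-treated cultures to give inhibition.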

[7] = NCI Yeast Anticancer Drug Screen. Data for the rad50EPP+ strain (AID 151);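 further: 0% = growth of vehicle-treated control cultures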; settings: S. cerevisiae rad50 mutant strain, stronger effect = higher value
Procedure, shortened: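 Measured: growth inhibition of rad50EPP+ yeast. Reference: vehicle-treated controls. Screen uses strains with defined genetic alterations in DNA damage repair or cell cycle control.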

[8] = NCI Yeast Anticancer Drug Screen. Data for the mgt1 strain (AID 153); settings: S. cerevisiae mgt1 mutant growth inhibition, stronger effect = higher value
Procedure, shortened: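 Compounds were applied to mgt1 mutant yeast, and growth was then compared against vehicle-treated control cultures to give percent inhibition.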

[9] = NCI Yeast Anticancer Drug Screen. Data for the rad50 strain (AID 155);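 further: 0% = growth of vehicle-only cultures of the same strain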; settings: S. cerevisiae rad50 strain growth inhibition, stronger effect = higher value
Procedure, shortened: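 Cells are treated with compound, grown, and their growth is then scored against vehicle-only cultures of the same repair-deficient yeast strain.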

[10] = NCI Yeast Anticancer Drug Screen. Data for the mec2-1 strain (AID 157); settings: S. cerevisiae mec2-1 strain, stronger effect = higher value
Procedure, shortened: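 Compounds were applied to mec2-1 yeast cells. Their growth was then compared with that of vehicle-treated cultures to give growth inhibition.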

[11] = NCI Yeast Anticancer Drug Screen. Data for the rad14 strain (AID 159);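 further: 0% = growth of vehicle-treated control cultures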; settings: S. cerevisiae rad14 strain growth inhibition, stronger effect = higher value
Procedure, shortened: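 Readout: yeast growth inhibition, referenced to vehicle-only cultures. Strain bears a defined alteration in DNA damage repair.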

[12] = NCI Yeast Anticancer Drug Screen. Data for the sgs1 mgt1 strain (AID 161);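 further: 0% = growth of cultures given vehicle only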; settings: S. cerevisiae sgs1 mgt1 strain, stronger effect = higher value
Procedure, shortened: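 Compounds are added to genetically altered yeast, and growth is compared with cultures given vehicle alone to give percent inhibition.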

[13] = NCI Yeast Anticancer Drug Screen. Data for the CLN2oe strain (AID 163);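 further: 0% = growth of vehicle-only control cultures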; settings: S. cerevisiae CLN2oe strain, stronger effect = higher value
Procedure, shortened: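 Cells of an engineered yeast line with disturbed cell-cycle regulation are treated with compound. Inhibition of growth is then calculated relative to the vehicle-treated reference.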

[14] = NCI Yeast Anticancer Drug Screen. Data for the cln2 rad14 strain (AID 165);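 further: 0% = growth equal to vehicle treated cultures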; settings: S. cerevisiae cln2 rad14 strain, stronger effect = higher value
Procedure, shortened: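 Strain: cln2 rad14 yeast, altered in cell cycle control and DNA damage repair. Read-out: growth inhibition vs vehicle.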

[15] = NCI Yeast Anticancer Drug Screen. Data for the bub3 strain (AID 167); settings: S. cerevisiae bub3 mutant strain, stronger effect = higher value
Procedure, shortened: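 Part of a panel of yeast mutants defective in DNA damage repair or cell cycle regulation. Each strain is grown with compound, and inhibition is calculated relative to solvent-treated cultures.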

[16] = NCI Yeast Anticancer Drug Screen. Data for the mlh1 strain (AID 171);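 further: 0% = growth of vehicle-treated control cultures of the same strain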; settings: S. cerevisiae mlh1 strain growth inhibition, stronger effect = higher value
Procedure, shortened: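 Test agents were incubated with yeast bearing a defined DNA damage repair or cell cycle control alteration; values are growth inhibition normalised to vehicle-treated cultures.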

[17] = at 5.0 µM (retest, dose inferred, filed as 0.5)
[18] = at 50.0 µM (retest, dose inferred, filed as 5.0)

Measured: growth inhibition

CNC(=O)OCc1c2ccncc2c(C)c2c1[nH]c1ccccc12
inactive: [1]; at 1.2 µM -17% | [1]; at 3.7 µM -21% | [1]; at 11.0 µM -9% | [1]; at 33.0 µM -1% | [1]; at 100.0 µM 42% | [2]; at 1.2 µM 67% | [3]; [17] 33%
active: [2]; at 3.7 µM 76% | [2]; at 11.0 µM 84% | [2]; at 33.0 µM 85% | [2]; at 100.0 µM 84% | [3]; [18] 71% | [3]; at 50.0 µM 82.8% | [4]; at 1.2 µM 89% | [4]; at 3.7 µM 93% | [4]; at 11.0 µM 93% | [4]; at 33.0 µM 91% | [4]; at 100.0 µM 87%

CCC[CH2][Sn]([CH2]CCC)([CH2]CCC)/[C](=C/[Si](C)(C)c1ccccc1)c1ccc2c(c1)OCO2
active: [5]; at 11.0 µM 92% | [5]; at 33.0 µM 90% | [5]; at 100.0 µM 87% | [6]; at 11.0 µM 94% | [6]; at 33.0 µM 92% | [6]; at 100.0 µM 89% | [7]; at 100.0 µM 74% | [8]; at 11.0 µM 95% | [8]; at 33.0 µM 92% | [8]; at 100.0 µM 93% | [9]; at 3.7 µM 72% | [9]; at 11.0 µM 89% | [9]; at 33.0 µM 87% | [9]; at 50.0 µM 91.2% | [9]; at 100.0 µM 87% | [10]; at 11.0 µM 94% | [10]; at 33.0 µM 92% | [10]; at 50.0 µM 93.7% | [10]; at 100.0 µM 91% | [11]; at 11.0 µM 95% | [11]; at 33.0 µM 93% | [11]; at 100.0 µM 93% | [12]; [17] 75% | [12]; [18] 75% | [12]; at 50.0 µM 91.8% | [13]; at 11.0 µM 92% | [13]; at 33.0 µM 89% | [13]; at 100.0 µM 84% | [14]; at 50.0 µM 91.3% | [15]; at 11.0 µM 93% | [15]; at 33.0 µM 89% | [15]; at 50.0 µM 92% | [15]; at 100.0 µM 89% | [16]; at 11.0 µM 93% | [16]; at 33.0 µM 92% | [16]; at 100.0 µM 91% | [2]; at 11.0 µM 94% | [2]; at 33.0 µM 90% | [2]; at 100.0 µM 90% | [3]; at 50.0 µM 89% | [4]; at 3.7 µM 82% | [4]; at 11.0 µM 92% | [4]; at 33.0 µM 86% | [4]; at 100.0 µM 88%
inactive: [5]; at 1.2 µM 11% | [5]; at 3.7 µM 48% | [6]; at 1.2 µM 3% | [6]; at 3.7 µM 15% | [7]; at 1.2 µM 6% | [7]; at 3.7 µM 17% | [7]; at 11.0 µM 33% | [7]; at 33.0 µM 66% | [8]; at 1.2 µM 0% | [8]; at 3.7 µM 26% | [9]; at 1.2 µM 13% | [9]; [17] 67% | [9]; [18] 67% | [10]; at 1.2 µM -1% | [10]; at 3.7 µM 17% | [10]; [17] 27% | [10]; [18] 27% | [11]; at 1.2 µM 1% | [11]; at 3.7 µM 24% | [13]; at 1.2 µM -5% | [13]; at 3.7 µM 4% | [14]; [17] 7% | [14]; [18] 7% | [15]; at 1.2 µM -2% | [15]; at 3.7 µM 10% | [15]; [17] 14% | [15]; [18] 14% | [16]; at 1.2 µM 7% | [16]; at 3.7 µM 47% | [2]; at 1.2 µM 1% | [2]; at 3.7 µM 44% | [3]; [17] 44% | [3]; [18] 44% | [4]; at 1.2 µM 25%

COc1c2c(c3c(c1CCC(=O)O)OC(C)(C)C=C3)OC(C)(C)C=C2
inactive: [5]; at 1.2 µM -3% | [5]; at 3.7 µM 1% | [5]; at 11.0 µM 10% | [5]; at 33.0 µM 62% | [6]; at 1.2 µM 0% | [6]; at 3.7 µM 2% | [6]; at 11.0 µM 13% | [6]; at 33.0 µM 49% | [7]; at 1.2 µM -3% | [7]; at 3.7 µM 1% | [7]; at 11.0 µM 5% | [7]; at 33.0 µM 15% | [7]; at 100.0 µM 35% | [8]; at 1.2 µM -1% | [8]; at 3.7 µM 0% | [8]; at 11.0 µM 15% | [8]; at 33.0 µM 61% | [9]; at 1.2 µM -1% | [9]; at 3.7 µM -3% | [9]; [17] 15% | [9]; at 11.0 µM 19% | [9]; at 33.0 µM 54% | [9]; [18] 45% | [9]; at 50.0 µM 58.2% | [10]; at 1.2 µM -2% | [10]; at 3.7 µM 2% | [10]; [17] -1% | [10]; at 11.0 µM 20% | [10]; at 33.0 µM 59% | [10]; [18] 49% | [10]; at 50.0 µM 65.8% | [11]; at 1.2 µM 0% | [11]; at 3.7 µM 2% | [11]; at 11.0 µM 11% | [11]; at 33.0 µM 53% | [12]; [17] -3% | [12]; [18] 32% | [12]; at 50.0 µM 69.8% | [13]; at 1.2 µM -1% | [13]; at 3.7 µM -1% | [13]; at 11.0 µM 27% | [15]; at 1.2 µM -7% | [15]; at 3.7 µM -1% | [15]; [17] -13% | [15]; at 11.0 µM 6% | [15]; at 33.0 µM 58% | [15]; [18] 20% | [1]; at 1.2 µM -1% | [1]; at 3.7 µM 2% | [1]; at 11.0 µM 17% | [1]; at 33.0 µM 56% | [16]; at 1.2 µM 2% | [16]; at 3.7 µM 3% | [16]; at 11.0 µM 20% | [16]; at 33.0 µM 39% | [2]; at 1.2 µM 0% | [2]; at 3.7 µM 4% | [2]; at 11.0 µM 20% | [2]; at 33.0 µM 59% | [3]; [17] 3% | [3]; [18] 43% | [4]; at 1.2 µM 3% | [4]; at 3.7 µM 8% | [4]; at 11.0 µM 22% | [4]; at 33.0 µM 51%
active: [5]; at 100.0 µM 98% | [6]; at 100.0 µM 97% | [8]; at 100.0 µM 99% | [9]; at 100.0 µM 98% | [10]; at 100.0 µM 98% | [11]; at 100.0 µM 98% | [13]; at 33.0 µM 80% | [13]; at 100.0 µM 99% | [15]; at 50.0 µM 71.9% | [15]; at 100.0 µM 97% | [1]; at 100.0 µM 98% | [16]; at 100.0 µM 99% | [2]; at 100.0 µM 98% | [3]; at 50.0 µM 76.4% | [4]; at 100.0 µM 97%
